In PubChem BioAssay (Tox21):
Inconclusive results are not listed. Active and inactive are the calls of the source. Unless noted, calls come from the whole dose curve; as a rule, active = well fitted curve in the direction sought with a large enough effect in the repeat runs; inconclusive = weak or mixed curves; inactive = no such curve, though single readings can be large; an effect the other way counts as inactive or inconclusive.

Legend:
[1] = A CellTox Green Cytotoxicity Assay to monitor cytotoxicity in HepG2 cells - 16 hour (AID 1224876); note: nearly all actives have a fitted effect of over 45% in size
Outline: (§1)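 HepG2 cells, 600/well, preincubated 5 h with CellTox Green dye, then exposed to Tox21 compounds in DMSO at 37 C for up to 40 h. Dead-cell DNA fluorescence read at the indicated time point.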

[2] = qHTS RealTime-Glo MT Cell Viability Assay in HepG2 cells - 32 hour (AID 1224877); note: nearly all actives have a fitted effect of over 55% in size
Outline: (§2)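 HepG2 suspension premixed with RealTime-Glo reagents is plated at 600 cells per well and left 5 h at 37 C/5% CO2. Compounds in DMSO then go in, and bioluminescence reflecting viable cell number is recorded over 40 h.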

[3] = A CellTox Green Cytotoxicity Assay to monitor cytotoxicity in HepG2 cells - 24 hour (AID 1224878); note: nearly all actives have a fitted effect of over 45% in size
Outline: as §1

[4] = A CellTox Green Cytotoxicity Assay to monitor cytotoxicity in HepG2 cells - 40 hour (AID 1224879); note: nearly all actives have a fitted effect of over 40% in size
Outline: as §1

[5] = qHTS RealTime-Glo MT Cell Viability Assay in HEK293 cells - 0 hour (AID 1224880); note: top concentration of the series differs between compounds; nearly all actives have a fitted effect of over 45% in size
Outline: (§3)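 600 cells/well were plated with the nonlytic NanoLuc/prosubstrate reagent, pre-incubated 5 h, then given 23 nL of compound in DMSO. Incubation at 37 C for 40 h, with luminescence from viable-cell-reduced substrate read repeatedly from 0 h.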

[6] = A CellTox Green Cytotoxicity Assay to monitor cytotoxicity in HEK293 cells - 32 hour (AID 1224881); note: nearly all actives have a fitted effect of over 40% in size
Outline: (§4)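 HEK293 cells, 600/well, were preincubated 5 hours and then exposed to compounds at 37 C for up to 40 hours. A cell-impermeant cyanine dye staining dead-cell DNA was read by fluorescence at 0, 8, 16, 24, 32 and 40 h time points.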

[7] = A CellTox Green Cytotoxicity Assay to monitor cytotoxicity in HepG2 cells - 0 hour (AID 1224882); note: nearly all actives have a fitted effect of over 35% in size
Outline: as §1

[8] = A CellTox Green Cytotoxicity Assay to monitor cytotoxicity in HepG2 cells - 32 hour (AID 1224883); note: nearly all actives have a fitted effect of over 50% in size
Outline: as §1

[9] = qHTS RealTime-Glo MT Cell Viability Assay in HepG2 cells - 16 hour (AID 1224885); note: nearly all actives have a fitted effect of over 50% in size
Outline: as §2

[10] = qHTS RealTime-Glo MT Cell Viability Assay in HEK293 cells - 24 hour (AID 1224886); note: top concentration of the series differs between compounds; nearly all actives have a fitted effect of over 50% in size
Outline: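 Reads taken at 0, 8, 16, 24, 32 and 40 h from the same wells. HEK293 cells (600/well) carried RealTime-Glo reagents from seeding, with compound added after a 5 h settle at 37 C.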

[11] = qHTS RealTime-Glo MT Cell Viability Assay in HEK293 cells - 8 hour (AID 1224887); note: top concentration of the series differs between compounds; nearly all actives have a fitted effect of over 50% in size
Outline: as §3

[12] = A CellTox Green Cytotoxicity Assay to monitor cytotoxicity in HEK293 cells - 16 hour (AID 1224888); note: nearly all actives have a fitted effect of over 35% in size
Outline: as §4

[13] = A CellTox Green Cytotoxicity Assay to monitor cytotoxicity in HepG2 cells - 8 hour (AID 1224890); note: nearly all actives have a fitted effect of over 45% in size
Outline: as §1

[14] = qHTS assay to identify small molecule antagonists of the estrogen receptor alpha (ER-alpha) signaling pathway using the BG1 cell line in the presence of 0.1 nM 17-beta-estradiol - cell viability counter screen (AID 1259241); note: nearly all actives have a fitted effect of over 40% in size
Outline: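 Cytotoxicity counter-screen: live-cell protease activity measured by fluorescence (30 min reagent step) in the same wells. Cells were VM7Luc4E2 with endogenous ER-alpha and ERE-driven luciferase, treated 22 hr at 37C alongside 0.1 nM 17beta-estradiol final.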

[15] = qHTS assay to identify small molecule antagonists of the androgen receptor (AR) signaling pathway using the MDA cell line in the presence of 0.5 nM R1881 - cell viability counter screen (AID 1259242); note: nearly all actives have a fitted effect of over 45% in size
Outline: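 MDA-kb2 cells (MMTV-luciferase, AR/GR responsive) were treated with compounds plus 0.5 nM R1881 (final) for 16 hr at 37C, 0% CO2. Viability was then read in the same wells as live-cell protease fluorescence (CellTiter-Fluor, 30 min).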

[16] = biological target: Estrogen receptor (Homo sapiens) (UniProt P03372); experiment: qHTS assay to identify small molecule antagonists of the estrogen receptor alpha (ER-alpha) signaling pathway using the BG1 cell line in the presence of 0.1 nM 17-beta-estradiol (AID 1259244); note: nearly all actives have a fitted effect of over 50% in size
Chain of Estrogen receptor (Homo sapiens) (P03372 whole entry, looked up): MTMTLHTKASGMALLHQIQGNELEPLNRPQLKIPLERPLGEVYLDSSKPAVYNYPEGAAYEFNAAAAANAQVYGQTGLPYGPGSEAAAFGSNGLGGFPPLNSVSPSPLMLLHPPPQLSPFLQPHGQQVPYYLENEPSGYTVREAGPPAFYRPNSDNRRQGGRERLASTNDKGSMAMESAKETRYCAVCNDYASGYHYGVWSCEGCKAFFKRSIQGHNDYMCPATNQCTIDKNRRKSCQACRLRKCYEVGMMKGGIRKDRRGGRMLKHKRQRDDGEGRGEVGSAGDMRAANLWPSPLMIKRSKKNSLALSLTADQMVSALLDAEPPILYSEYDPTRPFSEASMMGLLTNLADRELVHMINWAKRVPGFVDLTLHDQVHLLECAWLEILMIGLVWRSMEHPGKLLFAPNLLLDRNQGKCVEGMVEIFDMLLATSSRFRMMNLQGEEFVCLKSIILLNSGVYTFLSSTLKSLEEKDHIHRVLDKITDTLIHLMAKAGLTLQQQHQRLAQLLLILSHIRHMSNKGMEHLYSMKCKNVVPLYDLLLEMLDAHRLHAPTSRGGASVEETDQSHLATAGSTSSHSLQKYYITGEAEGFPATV
Outline: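 VM7Luc4E2 cells (endogenous full-length ER-alpha, 4×ERE-luciferase), kept 5 days in phenol red-free, charcoal-stripped FBS medium; 4,000 cells/well. Compounds added with 0.1 nM (final) 17beta-estradiol, 22 hr at 37C; luminescence read with ONE-Glo after 30 min.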

[17] = A CellTox Green Cytotoxicity Assay to monitor cytotoxicity in HEK293 cells - 8 hour (AID 1224884); note: nearly all actives have a fitted effect of over 35% in size
Outline: as §4

[18] = qHTS RealTime-Glo MT Cell Viability Assay in HepG2 cells - 0 hour (AID 1224889); note: nearly all actives have a fitted effect of over 50% in size
Outline: as §2

[19] = biological target: Androgen receptor (Homo sapiens) (UniProt P10275); experiment: qHTS assay to identify small molecule antagonists of the androgen receptor (AR) signaling pathway using the MDA cell line in the presence of 0.5 nM R1881 (AID 1259243); note: nearly all actives have a fitted effect of over 50% in size
Chain of Androgen receptor (Homo sapiens) (P10275 whole entry, looked up): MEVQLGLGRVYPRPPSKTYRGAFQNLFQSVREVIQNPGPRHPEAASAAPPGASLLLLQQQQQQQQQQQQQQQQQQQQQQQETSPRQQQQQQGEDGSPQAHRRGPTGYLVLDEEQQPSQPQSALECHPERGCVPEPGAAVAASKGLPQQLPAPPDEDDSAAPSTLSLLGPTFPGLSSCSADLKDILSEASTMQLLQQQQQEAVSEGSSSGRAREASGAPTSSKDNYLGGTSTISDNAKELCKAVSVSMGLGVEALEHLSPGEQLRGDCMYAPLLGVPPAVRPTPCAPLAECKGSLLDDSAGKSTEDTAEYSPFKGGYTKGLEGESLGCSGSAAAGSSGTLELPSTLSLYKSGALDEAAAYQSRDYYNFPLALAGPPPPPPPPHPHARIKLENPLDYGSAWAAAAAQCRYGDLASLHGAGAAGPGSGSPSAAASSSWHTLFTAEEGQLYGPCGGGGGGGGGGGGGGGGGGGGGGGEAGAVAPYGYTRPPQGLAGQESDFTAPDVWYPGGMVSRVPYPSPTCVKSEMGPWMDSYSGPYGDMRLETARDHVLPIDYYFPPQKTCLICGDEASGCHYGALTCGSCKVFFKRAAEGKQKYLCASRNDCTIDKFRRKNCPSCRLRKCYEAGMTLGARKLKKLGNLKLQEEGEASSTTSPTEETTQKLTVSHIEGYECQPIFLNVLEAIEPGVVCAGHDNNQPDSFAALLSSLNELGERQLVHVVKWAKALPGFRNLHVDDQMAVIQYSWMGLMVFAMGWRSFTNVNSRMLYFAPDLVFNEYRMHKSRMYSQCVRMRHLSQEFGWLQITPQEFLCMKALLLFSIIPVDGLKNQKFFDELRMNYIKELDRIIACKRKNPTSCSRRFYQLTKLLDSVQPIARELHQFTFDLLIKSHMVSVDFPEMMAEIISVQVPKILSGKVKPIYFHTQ
Outline: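 MDA-kb2 cells (MMTV-luciferase, responsive to AR and GR) at 3,000/well, rested 5 h at 37C, 0% CO2, then given compounds plus 0.5 nM R1881 (final) for 16 hr. Luciferase read with ONE-Glo after 30 min at room temperature.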

[20] = qHTS assay to identify small molecule phospholipidosis (PLD) inducers (AID 1259344; active = well fitted curve in the direction sought with a large enough effect; an effect the other way counts as inactive or inconclusive)
Outline: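 Phospholipidosis is scored by imaging LipidTOX-stained pits in HepG2 cells exposed to compound for 24 h at 37 C; pit counts and integrated intensities per well and per cell serve as outputs.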
% is set by controls: 0 for no effect and ±100 for the full control effect.

COP(=O)(O)OP(=O)(O)OC
inactive: Potency [1] | outcome [2] | Potency [3] | Potency [4] | Potency [5] | Potency [6] | Potency [7] | Potency [8] | outcome [9] | Potency [10] | Potency [11] | Potency [12] | Potency [13] | outcome [14] | outcome [15] | outcome [16]

CSc1cnccn1
inactive: Potency [1] | outcome [2] | Potency [3] | Potency [4] | Potency [5] | Potency [6] | Potency [7] | Potency [17] | outcome [9] | Potency [10] | Potency [11] | Potency [12] | Potency [18] | Potency [13] | outcome [14] | outcome [15] | outcome [16]

CCCCCCCCCCCCCCC(=O)NC(CO)CCCCCCCCCCCCCC (stereo unspecified)
inactive: Potency [1] | outcome [2] | Potency [3] | Potency [4] | Potency [5] | Potency [6] | Potency [7] | Potency [8] | outcome [9] | Potency [10] | Potency [11] | Potency [12] | Potency [18] | Potency [13] | outcome [14] | outcome [15] | outcome [16]

C=C(C)[C@@H]1CC=C(C)C(=O)C1
inactive: Potency [1] | outcome [2] | Potency [3] | Potency [4] | Potency [5] | Potency [6] | Potency [7] | Potency [17] | outcome [9] | Potency [10] | Potency [11] | Potency [12] | Potency [18] | Potency [13] | outcome [14] | outcome [15]

CCCCCC(C)O (stereo unspecified)
inactive: Potency [1] | outcome [2] | Potency [3] | Potency [4] | Potency [5] | Potency [6] | Potency [7] | Potency [8] | Potency [17] | outcome [9] | Potency [11] | Potency [12] | Potency [18] | Potency [13] | outcome [14] | outcome [15] | outcome [16]

CCOC(CN1CCN(CC(C)C(=O)c2ccccc2)CC1)c1ccccc1 (stereo unspecified)
inactive: cytotoxicity increase [1] -21.5% [at 15.8 µM] | activity change, negative = cytotoxic [2] 0.188% [at 15.8 µM] | cytotoxicity [3] -18.2% [at 15.8 µM] | cytotoxicity increase [4] -19.9% [at 15.8 µM] | activity change, negative = cytotoxicity [5] 0.0674% [at 15.8 µM] | cytotoxicity increase [6] -3.67% [at 15.8 µM] | cytotoxicity [7] -4.84% [at 15.8 µM] | cytotoxicity increase [8] -18.4% [at 15.8 µM] | cytotoxicity increase [17] -4.22% [at 15.8 µM] | activity change, negative = cytotoxic [9] 0.651% [at 15.8 µM] | activity change [12] -4.55% [at 15.8 µM, active compounds read high] | activity change, negative = cytotoxicity [18] 0.232% [at 15.8 µM] | cytotoxicity increase [13] -9.59% [at 15.8 µM] | activity change, negative = cytotoxicity [14] -7.75% [at 19 µM] | viability change, negative = cytotoxic [15] -2.37% [at 19 µM]

N[C@@H](CSCCCO)C(=O)O
inactive: cytotoxicity increase [1] -15.5% [at 15.8 µM] | activity change, negative = cytotoxic [2] 2.25% [at 15.8 µM] | cytotoxicity [3] -17.7% [at 15.8 µM] | cytotoxicity increase [4] -14.5% [at 15.8 µM] | activity change, negative = cytotoxicity [5] -0.729% [at 15.8 µM] | cytotoxicity increase [6] -0.789% [at 15.8 µM] | cytotoxicity [7] -7.54% [at 15.8 µM] | cytotoxicity increase [8] -15.9% [at 15.8 µM] | cytotoxicity increase [17] -2.04% [at 15.8 µM] | activity change, negative = cytotoxic [9] 0.578% [at 15.8 µM] | activity change, negative = cytotoxicity [11] -0.319% [at 15.8 µM] | activity change [12] 3.31% [at 15.8 µM, active compounds read high] | cytotoxicity increase [13] -14.5% [at 15.8 µM] | activity change, negative = cytotoxicity [14] -2.4% [at 19 µM] | viability change, negative = cytotoxic [15] 2.53% [at 19 µM] | activity, negative = inhibition [19] -8.92% [at 19 µM] | activity change, negative = inhibition [16] -4.57% [at 19 µM] | outcome [20]

CC(=O)O[Si](C)(OC(C)=O)OC(C)=O
inactive: Potency [1] | outcome [2] | Potency [3] | Potency [4] | Potency [5] | Potency [6] | Potency [7] | Potency [8] | Potency [17] | outcome [9] | Potency [12] | Potency [18] | Potency [13] | outcome [14] | outcome [15]
